Experimental data published in PubChem BioAssay AID1159580 (chemical genetic matrix, 2015).
Screen size: about 5,500 compounds; about 2,000 (36%) were called active. Roughly 18% stayed inconclusive and do not appear here. Cut-off read from the data, not from the text of the source: active = normalized growth mostly below about 0.91 (no sharp cut-off); inconclusive = no clear call, values can overlap the other calls; inactive = mostly above about 0.92. The list shows a part of the results.

Assay: chemical genetic growth profiling, strain panel (AID 1159580);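 note: tested at 20 µM; growth read once vehicle control cultures reached saturation at 30 °C; 1 = growth at the plate median or of vehicle wells; lower values mean less growth of the strain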
Details: S. cerevisiae deletion strains, growth OD
[1] = locus YAL021C, strain ccr4, stronger effect = lower value
[2] = locus YAL026C, strain drs2, stronger effect = lower value
[3] = locus YAL030W, strain snc1, stronger effect = lower value
[4] = locus YBL061C, strain skt5, stronger effect = lower value
[5] = locus YBR009C, strain hhf1, stronger effect = lower value
[6] = locus YBR023C, strain chs3, stronger effect = lower value
[7] = locus YBR171W, strain sec66, stronger effect = lower value
[8] = locus YBR231C, strain swc5, stronger effect = lower value
[9] = locus YBR279W, strain paf1, stronger effect = lower value
[10] = locus YCL011C, strain gbp2, stronger effect = lower value
[11] = locus YCL016C, strain dcc1, stronger effect = lower value
[12] = locus YCL069W, strain vba3, stronger effect = lower value
[13] = locus YCR088W, strain abp1, stronger effect = lower value
[14] = locus YDL005C, strain med2, stronger effect = lower value
[15] = locus YDL040C, strain nat1, stronger effect = lower value
[16] = locus YDR001C, strain nth1, stronger effect = lower value
[17] = locus YDR069C, strain doa4, stronger effect = lower value
[18] = locus YDR137W, strain rgp1, stronger effect = lower value
[19] = locus YDR159W, strain sac3, stronger effect = lower value
[20] = locus YDR297W, strain sur2, stronger effect = lower value
[21] = locus YDR334W, strain swr1, stronger effect = lower value
[22] = locus YDR335W, strain msn5, stronger effect = lower value
[23] = locus YDR392W, strain spt3, stronger effect = lower value
[24] = locus YEL003W, strain gim4, stronger effect = lower value
[25] = locus YEL037C, strain rad23, stronger effect = lower value
[26] = locus YER015W, strain faa2, stronger effect = lower value
[27] = locus YER016W, strain bim1, stronger effect = lower value
[28] = locus YER111C, strain swi4, stronger effect = lower value
[29] = locus YER155C, strain BEM2 (second series), stronger effect = lower value
[30] = locus YFR010W, strain ubp6, stronger effect = lower value
[31] = locus YGL167C, strain pmr1, stronger effect = lower value
[32] = locus YGL173C, strain kem1, stronger effect = lower value
[33] = locus YGL227W, strain vid30, stronger effect = lower value
[34] = locus YGL240W, strain doc1, stronger effect = lower value
[35] = locus YGL253W, strain hxk2, stronger effect = lower value
[36] = locus YHR013C, strain ard1, stronger effect = lower value
[37] = locus YHR027C, strain rpn1, stronger effect = lower value
[38] = locus YHR142W, strain chs7, stronger effect = lower value
[39] = locus YJL092W, strain hpr5, stronger effect = lower value
[40] = locus YJL095W, strain BCK1 (second series), stronger effect = lower value
[41] = locus YJL115W, strain asf1, stronger effect = lower value
[42] = locus YJL129C, strain trk1, stronger effect = lower value
[43] = locus YJL154C, strain vps35, stronger effect = lower value
[44] = locus YJL164C, strain tpk1, stronger effect = lower value
[45] = locus YJL166W, strain qcr8, stronger effect = lower value
[46] = locus YJL187C, strain SWE1, stronger effect = lower value
[47] = locus YKL160W, strain elf1, stronger effect = lower value
[48] = locus YKR026C, strain gcn3, stronger effect = lower value
[49] = locus YKR091W, strain srl3, stronger effect = lower value
[50] = locus YLL001W, strain dnm1, stronger effect = lower value
[51] = locus YLL026W, stronger effect = lower value
[52] = locus YLL041C, strain sdh2, stronger effect = lower value
[53] = locus YLR027C, strain aat2, stronger effect = lower value
[54] = locus YLR221C, strain rsa3, stronger effect = lower value
[55] = locus YLR258W, strain gsy2, stronger effect = lower value
[56] = locus YLR262C, strain YPT6 (second series), stronger effect = lower value
[57] = locus YLR320W, strain mms22, stronger effect = lower value
[58] = locus YLR342W, strain FKS1, stronger effect = lower value
[59] = locus YLR357W, strain rsc2, stronger effect = lower value
[60] = locus YLR370C, strain arc18, stronger effect = lower value
[61] = locus YLR384C, strain iki3, stronger effect = lower value
[62] = locus YML120C, strain ndi1, stronger effect = lower value
[63] = locus YMR058W, strain fet3, stronger effect = lower value
[64] = locus YMR125W, strain sto1, stronger effect = lower value
[65] = locus YMR129W, stronger effect = lower value
[66] = locus YMR205C, strain PFK2, stronger effect = lower value
[67] = locus YMR231W, strain pep5, stronger effect = lower value
[68] = locus YNL071W, strain lat1, stronger effect = lower value
[69] = locus YNL209W, strain ssb2, stronger effect = lower value
[70] = locus YNL248C, strain rpa49, stronger effect = lower value
[71] = locus YNL322C, strain KRE1 (second series), stronger effect = lower value
[72] = locus YNR049C, strain mso1, stronger effect = lower value
[73] = locus YOR001W, strain rrp6, stronger effect = lower value
[74] = locus YOR070C, strain gyp1, stronger effect = lower value
[75] = locus YOR080W, strain dia2, stronger effect = lower value
[76] = locus YOR083W, strain WHI5, stronger effect = lower value
[77] = locus YOR106W, strain vam3, stronger effect = lower value
[78] = locus YOR265W, strain rbl2, stronger effect = lower value
[79] = locus YOR270C, strain vph1, stronger effect = lower value
[80] = locus YOR290C, strain snf2, stronger effect = lower value
[81] = locus YPL051W, strain arl3, stronger effect = lower value
[82] = locus YPL078C, strain atp4, stronger effect = lower value
[83] = locus YPL106C, strain sse1, stronger effect = lower value
[84] = locus YPL240C, strain hsp82, stronger effect = lower value

Measured: normalized growth

CC(CC(=O)C1OC1(C)C)C1C(=O)CC2(C)C3=CCC4C(C)(C)C(OC5OCC(O)C(O)C5O)CCC45CC35C(O)CC12C (configuration not stated)
inactive: [1] 1.03 | [2] 1.01 | [3] 1.04 | [4] 1.02 | [5] 1.02 | [6] 1.01 | [7] 1.03 | [8] 1.02 | [9] 1.02 | [10] 1.02 | [11] 1 | locus YCL061C, strain MRC1, stronger effect = lower value 1.02 | [12] 1.01 | [13] 1.02 | [14] 1.03 | [15] 1.02 | [16] 1.02 | [17] 1.03 | [18] 1.04 | [19] 1.04 | locus YDR195W, strain ref2 1.01 | [20] 1.02 | [21] 1.01 | [22] 1.02 | [23] 1.03 | [24] 1.02 | [25] 1.04 | locus YEL061C, strain CIN8 (second series), stronger effect = lower value 1.02 | [26] 1.02 | [27] 1.02 | [28] 1.03 | [29] 1.03 | [30] 1.03 | [31] 1.03 | [32] 1.02 | [33] 1.02 | [34] 1.03 | [35] 1.01 | [36] 1.08 | [37] 1.02 | [38] 1.01 | [39] 1.02 | [40] 1.03 | [41] 1.01 | [42] 1.01 | [43] 1.02 | [44] 1.01 | [45] 1.02 | [46] 1.02 | [47] 1.03 | [48] 1.03 | [49] 1.03 | [50] 1.01 | [51] 1.02 | [52] 1.01 | [53] 1.03 | [54] 1.02 | [55] 1.01 | [56] 1.05 | [57] 1.04 | [58] 1.01 | [59] 1.02 | [60] 1.02 | [61] 1.02 | [62] 1.02 | [63] 1.02 | [64] 1.03 | [65] 1.02 | [66] 1.03 | [67] 1.01 | [68] 1.01 | [69] 1.02 | [70] 1.02 | [71] 1.03 | [72] 1.02 | [73] 1.02 | [74] 1.01 | [75] 1.03 | [76] 1.02 | [77] 1.03 | [78] 1.01 | [79] 1.02 | [80] 1.02 | [81] 1.02 | [82] 1.02 | [83] 1.04 | [84] 1.04

CC1(C)CCC2(C(=O)O)CCC3(C)C(=CCC4C5(C)CCC(O)C(C)(C)C5C(O)CC43C)C2C1 (configuration not stated)
inactive: [1] 1 | [2] 1.04 | [3] 1.03 | [4] 1.03 | [5] 1.02 | [6] 1.04 | [7] 1.05 | [8] 1.03 | [9] 1.03 | [10] 1.02 | [11] 1.01 | [12] 1.03 | [13] 1.04 | [15] 1.04 | [16] 1.03 | [18] 0.871 | [19] 1.01 | locus YDR195W, strain ref2 1.06 | [20] 1.04 | [21] 1.04 | [22] 1.01 | [23] 0.966 | [24] 1.01 | [25] 1.02 | [26] 1.03 | [27] 1.04 | [28] 1.02 | [29] 1.03 | [30] 1.06 | [31] 1.05 | [32] 1.03 | [33] 1.04 | [34] 0.961 | [35] 1.04 | [36] 1.12 | [37] 1.04 | [38] 1.02 | [39] 1.04 | [40] 1.05 | [41] 1.03 | [42] 0.972 | [43] 1.02 | [44] 1.02 | [45] 1.02 | [46] 1.03 | [47] 1.03 | [48] 1.05 | [49] 1.03 | [50] 1.02 | [51] 1.03 | [52] 1.05 | [53] 1.04 | [54] 1.03 | [55] 1.02 | [56] 0.938 | [57] 1.02 | [58] 1.04 | [59] 1.01 | [60] 1.04 | [61] 1.04 | [62] 1.02 | [63] 1.01 | [64] 1.03 | [65] 1.03 | [66] 1.02 | [67] 1.02 | [68] 1.05 | [69] 1.04 | [70] 1.01 | [71] 1.05 | [72] 1.04 | [73] 0.964 | [74] 1.03 | [75] 1.04 | [76] 1.02 | [77] 0.901 | [78] 1.02 | [79] 0.911 | [80] 0.991 | [81] 0.992 | [82] 1.01 | [83] 1.03 | [84] 1.03
active: [14] 0.246 | [17] 1.11 [resistant]
